AmpC no deterg = blocks E. coli AmpC beta-lactamase in detergent-free assay; AmpC nitrocefin hydrolysis, absorbance 480 nm, 0.0001% Triton; 330,000 compounds, 0.52% hits; Potency, µM (titrated, usually from 57.1 µM), for the others: top-dose activity change, negative = inhibition, usual class: inhibitors;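 also: plate controls were no compound for no effect and no enzyme for full effect; nearly all actives have a fitted effect of over 20% in size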
Target sequence (P00811 whole entry, looked up): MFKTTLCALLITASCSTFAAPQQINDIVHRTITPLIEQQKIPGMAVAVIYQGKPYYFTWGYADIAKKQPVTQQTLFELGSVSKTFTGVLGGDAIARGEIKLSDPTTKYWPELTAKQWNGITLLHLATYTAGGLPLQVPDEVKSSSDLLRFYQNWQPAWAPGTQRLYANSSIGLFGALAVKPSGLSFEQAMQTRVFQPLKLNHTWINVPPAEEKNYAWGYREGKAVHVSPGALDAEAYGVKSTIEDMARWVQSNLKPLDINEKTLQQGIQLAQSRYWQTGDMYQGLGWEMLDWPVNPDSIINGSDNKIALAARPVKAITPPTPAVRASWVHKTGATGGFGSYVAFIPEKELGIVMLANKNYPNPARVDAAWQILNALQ
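20 mM phosphate pH 7.0 + 0.01% (detergent screen) or 0.0001% Triton X-100; 5.3 nM AmpC reagent; cpd preinc 15 min RT; nitrocefin (800 uM stock) to start; A480 q20 s × 4 min; Activity was normalised to no-enzyme and no-compound control wells.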
AMA1-RON2 inh = disrupts binding of P. falciparum AMA1 to RON2 | 360,000 compounds, 0.2% hits | AlphaScreen AMA1-biotinylated RON2 peptide binding | Potency, µM (doses to about 58.2 µM), for inactives: at the top dose activity change, negative = inhibition, usual class: inhibitors;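 also: 0% = vehicle wells and -100% = peptide control; nearly all actives have a fitted effect of over 45% in size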
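AMA1 (3D7) with his tag at 25 nM final met compounds first, then biotinylated RON2 peptide at 25 nM; detection used donor plus acceptor beads, 10 µg/mL apiece, read by AlphaScreen after 30 min at room temperature.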
Marburg entry inh = Marburg virus entry inhibition | 300,000 compounds, 1.8% hits | Marburg virus pseudotyped entry inhibition, cell reporter | AID 540276 | Potency, µM (highest dose often 37.8 µM), for inactives: at the top dose activity change, negative = inhibition, most hits filed as inhibitors; calls by dose curve; tested in HEK293 cells
AmpC detergent = AmpC beta-lactamase inhibition with detergent present. 370,000 compounds, 0.041% hits. P00811. AmpC hydrolysis of nitrocefin, absorbance 480 nm, 0.01% Triton. Potency, µM (series often up to 114 µM), without a hit: top-dose activity change, negative = inhibition, most hits filed as inhibitors;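 also: 0% = no-compound wells and -100% = no-enzyme wells; nearly all actives have a fitted effect of over 25% in size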
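AmpC (5.3 nM in the dispensed reagent) in 20 mM phosphate pH 7.0 with 0.01% (detergent screen) or 0.0001% Triton X-100 was preincubated with compounds for 15 min at room temperature. Nitrocefin was then added from an 800 uM solution, and hydrolysis was followed at 480 nm.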
Lassa entry inh = Lassa virus entry inhibition; Lassa virus pseudotype entry inhibition, cell reporter; Potency, µM (doses to about 37.9 µM), without a hit: at the top dose activity change, negative = inhibition, actives largely listed as inhibitors; AID 540256; 300,000 compounds, 1.2% hits; calls by dose curve; tested in HEK293 cells; also: nearly all actives have a fitted effect of over 50% in size
* marks the source's active call; other numbers are inactive results; u = inconclusive; x = no result shown; ! = repeats disagree; [ ] = dose if it differs, or a comment. The list is not random: actives were taken first. Their share in the collection is about 2.3%. Unless noted, calls follow the shape of the dose curve; as a rule, active = well fitted curve in the direction sought with a large enough effect; inconclusive = small, poorly fitted or top-dose-only effect, or another doubt; inactive = no such curve, though single readings can be large; an effect the other way counts as inactive or inconclusive. Unless noted, % is scaled to controls: 0 for no effect and ±100 for the full control effect; potency is read from the fitted curve at half-maximal effect.

SMILES	AmpC no deterg	AMA1-RON2 inh	Marburg entry inh	AmpC detergent	Lassa entry inh
Clc1nccnc1N/N=C/c1ccc(Br)cc1	-5%	17%	x	1%	x
CC(=O)c1ccc(N2CCN(C(=O)c3cccc(Oc4ccccc4)c3)CC2)cc1	-7%[11.4 µM]	-28%	u	u	3.2µM*
S=C(Nc1cccc(Cl)c1)N(CCCN1CCCC1)Cc1cccn1Cc1ccc(Cl)cc1	13%	-20%	u	7%	u
CC(C)CC(=O)/C(=C\c1ccc(Cl)cc1Cl)n1cncn1	-8%	-13%	u	-3%	0.58µM*
COc1cc2ncn(-c3cc(OCc4ccccc4Cl)c(C(N)=O)s3)c2cc1OC	x	x	x	x	0.63µM*
Cc1ccc(Cl)cc1-n1c(=O)cc(N2CCN(C(=O)c3ccco3)CC2)[nH]c1=O	-14%	2%	u	2%	-3%
COc1cc(OC)cc(C(=O)Oc2ccc(/C=N/Nc3nc4ccccc4s3)cc2OC)c1	-53%	66%	u	-4%	u
Clc1ccc(CNC2CCCC2)c(Cl)c1	-33%	-2%	-13%	-5%	-14%
C=C1CC2(OC1=O)c1ccccc1CCc1ccccc12	x	16%	u	x	20µM*
Cc1cc(C)c2c(CN(C)Cc3ccccc3)cc(=O)oc2c1	x	11%	x	x	10µM*
COc1ccccc1C=CC(=O)C=Cc1ccccc1OC	x	-26%	u	x	4.5µM*
CN(C)CCCN(C(=O)c1cc(-c2cccs2)nc2ccccc12)c1nc2ccc(F)cc2s1	159%	u	u	-5%	6.3µM*
COc1ccc(N(C(=O)Nc2ccc(Cl)cc2)C2=NCCC2)cc1	-23%	3%	-12%	9%	6.5µM*
Cc1cc2nc(-c3cccc(NC(=O)c4cccc5ccccc45)c3)oc2cc1C	x	x	x	8%	18%[46.1 µM]
CC1CC(C)CN(CCCSc2ccccc2)C1 (configuration not stated)	-19%	-25%	2.9µM*	u	u
COc1ccccc1C(NC(C)=O)c1cc(Cl)c2cccnc2c1O (configuration not stated)	-15%	82%	3.2µM*	-1%	u
COc1ccc(CNC(=O)c2sc3nc4n(c(=O)c3c2C)CCCCC4)cc1	x	x	x	0%	-20%[46.1 µM]
N#CC1(C#N)CC(C=O)=C(N)C1(C#N)CC(=O)C12CC3CC(CC(C3)C1)C2 (configuration not stated)	16µM*	27%	u	-10%	u
CCC(=O)n1nc(-c2ccc(Cl)cc2)nc1N	-7%	-21%	x	2%	x
COc1cc(/C=N/N(C)c2ccccc2)ccc1O	-15%	-20%	u	3%	-1%
CCc1ccc(-c2nc(NC(=O)c3ccc(OCC(=O)Nc4ccc(F)cc4)c(OC)c3)sc2C)cc1	-31%	1%	u	5%	-13%
COc1ccccc1C(=O)COC(=O)CCCN=C1NS(=O)(=O)c2ccccc21	-20%	1%	28%	0%	7%
COc1ccc(Cl)cc1NC(=O)c1cnc2sccn2c1=O	3.5µM*	-6%	x	u	x
Cc1ccc(NC(=O)c2c(C)oc3ccc(O)c(CN4CCCCCC4)c23)cc1	x	x	u	-4%	u
CCCN(CC(=O)Nc1ccccc1C)C(=O)/C=C/c1ccc(S(=O)(=O)N2CCCCCC2)cc1	24%	-13%	11µM*	-2%	-24%
SMILES	AmpC no deterg	AMA1-RON2 inh	Marburg entry inh	AmpC detergent	Lassa entry inh
CCN1CCN(c2c(/C=C3\SC(=S)N(Cc4ccco4)C3=O)c(C)c(C#N)c(=O)n2C)CC1	153%	16%	13µM*	2%	u
CC(=O)OC[C@H]1O[C@H](CC=NO[C@H](C)c2cn([C@@H]3COC[C@@H]3O)nn2)C=C[C@@H]1OC(C)=O	x	x	-12%[14.2 µM]	x	x
O=C(NCCN1CCC(n2c(=O)[nH]c3ccccc32)CC1)c1ccccc1	x	1%	x	x	x
COC(=O)c1ccc(=O)c2nc3/c(=C/O)c(O)cc(=O)c3[nH]c12	-38%	1.3µM*	x	u	x
O=C(Nc1cccc(S(=O)(=O)N2CCCC2)c1)c1ccc2c(=O)n3c(nc2c1)CCCCC3	29%	-12%	u	u	21µM*
Cc1cccc(C(=O)Nc2ccc(C(=O)OCc3cc(=O)n4nc(CC(C)C)sc4n3)cc2)c1	x	x	x	-1%	9%[46.1 µM]
CCOC(=O)c1ccc(NC(=S)N2CCN(C)CC2)cc1	-9%	-4%	18%	-2%	-22%
O=c1[nH]c(C2CCN(S(=O)(=O)/C=C/c3ccccc3)CC2)nc2c1nnn2Cc1ccc(F)cc1	-9%	-3%	7.9µM*	u	u
CCc1ccc(OC)c(S(=O)(=O)Nc2ccc(Cc3ccncc3)cc2)c1	38%	-6%	u	2%	13µM*
O=C(O)c1ccccc1N/N=C/c1cc(Br)cc(Br)c1O	-27%	-24%	15µM*	-1%	u
Cc1[nH]c2ccccc2c1/C=N/NC(=O)c1cccc(S(=O)(=O)Nc2cccc(C(F)(F)F)c2)c1	4.5µM*	20%	x	-7%	x
COc1ccc(CCn2c(C)cc(C(=O)COC(=O)c3ccc(NC(=O)CC#N)cc3)c2C)cc1	18µM*	-1%	x	-7%	x
CCN(CC)C(=O)CSc1nc(N)c(C#N)c(-c2cccs2)c1C#N	-16%	-5%	u	-12%	-24%
Fc1cccc(CNc2ncnc3ccc(-c4ccccc4Cl)cc23)c1	-10%	x	x	u	x
COc1ccc(C(=O)C(CN2CCOCC2)c2ccccc2)cc1F (configuration not stated)	0%	0%	8.9µM*	1%	u
CN(C(=O)Cn1cc([N+](=O)[O-])ccc1=O)C1CCCCC1	-8%	1%	1.3µM*	2%	9%
COc1ccc(Nc2nc(-c3ccncc3)nc3ccccc23)cc1	-14%	6%	2.8µM*	-16%	-10%[46.1 µM]
Nc1c(C(=O)Nc2ccc(OC(F)(F)F)cc2)nnn1Cc1ccccc1	x	x	-5%[46.1 µM]	-3%	-16%[46.1 µM]
CSc1ccc(C(=O)C2CCCN(Cc3cc4ccccc4[nH]3)C2)cc1 (configuration not stated)	-29%	32µM*	3.5µM*	-1%	u
COc1ccccc1CNc1ccc2c(c1)OC[C@H](CC(C)C)NS2(=O)=O	x	x	x	x	10%[46.1 µM]
COc1ccc2nc(NC(=O)c3ccc(NS(=O)(=O)c4cccs4)cc3)sc2c1	2.5µM*	-19%	u	u	0%
CCN(C(=O)c1cccn(Cc2cccc(Cl)c2)c1=O)c1ccccc1	x	x	x	5%	11%[46.1 µM]
CCN(CC)CCCN1C(=O)C(=O)/C(=C(\O)c2ccc(Cl)cc2)[C@@H]1c1ccccn1	x	x	16%	x	x
